Screening results (PubChem BioAssay)
sPLA2-III inh: human group III sPLA2 inhibitors, primary screen, biochemical, QFRET, BODIPY PC-A2 liposome substrate; Group 3 secretory phospholipase A2 (Homo sapiens), Q9NZ20; QFRET BODIPY PC-A2 liposome hydrolysis, fluorescence; inhibition, % at 12.2 µM; 0.56% of 370,000 active;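 active = inhibition above mean plus 3 SD of compounds lying within the high and low control bounds, cut at about 19% in these data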;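 note: 0% = median of test compound wells and 100% = no enzyme DMSO wells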
Target sequence (Q9NZ20 whole entry, looked up): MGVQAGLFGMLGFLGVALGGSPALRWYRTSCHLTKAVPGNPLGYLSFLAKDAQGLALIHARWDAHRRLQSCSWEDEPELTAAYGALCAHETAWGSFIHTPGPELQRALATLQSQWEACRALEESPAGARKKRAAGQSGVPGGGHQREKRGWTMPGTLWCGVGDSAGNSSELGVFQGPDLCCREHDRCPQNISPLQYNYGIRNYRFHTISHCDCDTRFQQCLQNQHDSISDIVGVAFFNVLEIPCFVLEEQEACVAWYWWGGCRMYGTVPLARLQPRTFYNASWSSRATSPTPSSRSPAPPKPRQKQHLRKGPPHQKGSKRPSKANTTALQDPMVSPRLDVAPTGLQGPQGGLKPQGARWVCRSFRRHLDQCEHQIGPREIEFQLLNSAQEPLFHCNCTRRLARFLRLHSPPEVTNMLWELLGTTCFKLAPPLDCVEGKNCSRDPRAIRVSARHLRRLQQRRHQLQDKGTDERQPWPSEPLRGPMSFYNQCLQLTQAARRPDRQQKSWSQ
PG9 binder: binders of HIV-1 gp120 antibody PG9, primary screen, biochemical, TR-FRET; inhibition, % at 6.7 µM; HIV-1 gp120 / PG9 antibody interaction; 0.43% of 360,000 active; TR-FRET gp120-PG9 antibody binding; in the data active = inhibition above about 8.5%
rCAG binder: binders of r(CAG) RNA repeats, primary screen, biochemical, fluorescence; r(CAG) RNA repeat, TO-PRO-1 dye displacement fluorescence; inhibition, % at 3 µM; 1.3% of 370,000 active; AID 651821, 2012;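 active = inhibition above the plate cutoff, the mean of all test compounds on that plate plus 3 SD, cut at about 35% in these data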;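 note: 0% = DMSO alone and 100% = 100 µM mitoxantrone as full dye displacement; higher means more dye released from RNA so lower well fluorescence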
MsrA act: bovine MsrA enzyme activators, primary screen, biochemical, absorbance, HTS; activation, % at 10.6 µM; purified bovine MsrA, absorbance read-out; AID 602163, 2012; Methionine sulfoxide reductase A (Bos taurus); 0.3% of 360,000 active; in the data active = activation above about 7.5%;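 note: 0% = vehicle and 100% = reference activator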
MsrA inhibitor: bovine MsrA enzyme inhibitors, primary screen, biochemical, absorbance, HTS; Methionine sulfoxide reductase A (Bos taurus); purified bovine MsrA, absorbance read-out; inhibition, % at 15.5 µM; 0.75% of 360,000 active; AID 651718, 2012;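 note: 0% = vehicle wells with enzyme and 100% = reference inhibitor wells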
MsrA conf: bovine MsrA inhibitors, retest, confirmation, biochemical, absorbance, HTS | inhibition, % at 15.5 µM | AID 651822, 2012 | purified bovine MsrA, absorbance read-out | shares compounds with MsrA inhibitor | 41% of 2,300 active;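 note: coupled to thioredoxin reductase with NADPH and selenocystamine and DMSO as substrate; 0% = vehicle only and 100% = full effect of reference inhibitor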
* = called active by the depositor; . = no result shown. Only some compounds are listed: those with a hit (about 3.2% of all), similar ones and a draw of the others. Cut-off read from the data, not from the text of the source, unless noted: active = inhibition above about 4.5%; inactive = the rest.

SMILES | sPLA2-III inh | PG9 binder | rCAG binder | MsrA act | MsrA inhibitor | MsrA conf
COc1ccc(-c2cc3c(c4c2ccn4C)C2CCC3C2)cc1 (centres undefined) | 16 | 0 | 6 | -2 | 1 | .
O=Cc1cnc(N2CCCCC2)s1 | -1 | 2 | 1 | -6 | 5.0* | 6.9*
CO[C@H]([C@H](C)/C=C/N(C)C=O)[C@@H](C)C(=O)CC[C@H](C)[C@H](O)[C@H](C)[C@H]1OC(=O)/C=C/C(C)=C/C[C@H](O)C[C@@H]2C=CC[C@@H](C[C@H](OC)[C@@]3(CO3)[C@@H](OC)C[C@@H](OC)[C@@H]1C)O2 | -15 | . | . | . | . | .
COc1ccc(-c2nc3ccc(C)cn3c2Cc2ccccc2C(F)(F)F)cc1OC | -7 | -1 | 2 | . | 1 | .
CCc1sc(C(=O)Nc2ccc(N3CCOCC3)cc2)cc1C | 1 | -3 | 5 | -2 | 0 | .
COc1nccnc1NS(=O)(=O)c1ccc(N/C=C2\CCCCC2=O)cc1 | 1 | -2 | 4 | -3 | 5.3* | 4.6*
c1ccc(-c2nnsc2Sc2ccccn2)cc1 | -3 | 1 | 5 | 3 | 5.8* | 4
O=c1oc2ccccc2c2c1cnc1ccccc12 | -3 | -1 | 1 | -2 | 16* | 15*
CCOC(=O)c1csc(NC(=O)C2CCCN(S(=O)(=O)c3ccccc3[N+](=O)[O-])C2)n1 (centres undefined) | -11 | . | 3 | . | . | .
CC1CCN(C2=NC(=O)/C(=C/c3ccccc3F)S2)CC1 | 5 | 8 | -4 | -3 | 5.4* | 4
CC(=O)c1ccc(-c2nc3ccccc3n2C)o1 | 7 | 4 | 5 | -1 | 6.7* | 2
N#Cc1c(-n2cccc2/C=N/O)sc2c1CCCC2 | -9 | -1 | -2 | -2 | 16* | 14*
COc1cc(OC)c(CN2CCCN(C)CC2)cc1Br | 7 | 0 | -4 | -2 | 1 | .
NC(=O)c1cc(S(=O)(=O)N2CCN(c3ccc([N+](=O)[O-])cc3)CC2)cs1 | -7 | -3 | 10 | -2 | 7.8* | 4.8*
CCN(CC)c1ccc(/C=N/NS(=O)(=O)c2cccc([N+](=O)[O-])c2)cc1 | 15 | -3 | 4 | -7 | 5.4* | 3
O=c1ccc2ccc(O[C@@H]3O[C@H](CO[C@@H]4OC[C@](O)(CO)[C@H]4O)[C@@H](O)[C@H](O)[C@H]3O)cc2o1 | -5 | 0 | 11 | -4 | 0 | .
O=C(NC1CCCCN(Cc2ccc(Cl)cc2)C1=O)C1C2CC3CC(C2)CC1C3 (centres undefined) | 4 | . | 7 | . | . | .
C(=C\c1ccccc1)/C=N/Nc1nncc(-c2ccccc2)n1 | 18 | -3 | -2 | . | 43* | 1
CN1C(=O)/C(=C/c2ccc(OC(=O)c3ccco3)cc2)SC1=S | -2 | 0 | 1 | 4 | 0 | .
COc1ccc(OC)c2c1C(=O)c1ccccc1C2=O | -3 | -1 | -13 | . | 1 | .
CCCC(=O)OC12CCCN(C1)/C(=C/c1ccc(C#N)cc1)C2 (centres undefined) | 5 | . | 4 | . | . | .
Cc1ccc(-n2c(Cc3cccs3)nnc2SCc2ccc(C#N)cc2)cc1 | 3 | . | 1 | . | . | .
O=C(N/N=C/C=C/c1ccccc1)c1ccncc1 | -2 | -6 | 2 | -1 | 8.0* | 6.9*
CCOc1cc(S(=O)(=O)N(CC)CC)c(OCC)cc1-n1cnnn1 | 2 | 2 | -6 | -8 | 25* | 23*
O=C1C(=O)N(CCCN2CCOCC2)C(c2ccc([N+](=O)[O-])cc2)/C1=C(/O)c1ccc2c(c1)OCO2 (centres undefined) | -2 | -1 | 6 | -4 | 5.7* | 3
SMILES | sPLA2-III inh | PG9 binder | rCAG binder | MsrA act | MsrA inhibitor | MsrA conf
CC(C)(C)c1ccc(C(=O)Nc2cc(Cl)ccc2C(=O)O)cc1 | -34 | . | . | . | . | .
CNC1=C(N(C(C)=O)c2ccc(Br)cc2)C(=O)c2ccccc2C1=O | -9 | -2 | 2 | 4 | 36* | 5.5*
S=c1[nH]nc(-c2ccccc2Cl)n1/N=C/C=C/c1ccco1 | 17 | 2 | 20 | 0 | 2 | .
COC(=O)c1c(C)c2c(C)cc3ccccn3c-2c1C(=O)OC | 12 | -5 | 1 | -2 | 4.7* | 3
CSc1nc(N2CCOCC2)c2c(c1C#N)CCCCC2 | -2 | 3 | -2 | -2 | 5.5* | 3
Cc1nc(-c2ccccc2)[nH]c(=O)c1Oc1ccc(Cl)cc1Cl | 9 | 3 | 0 | -1 | 1 | .
COc1ccc(N/C=C2\CCOC2=O)cc1 | -2 | -4 | 0 | -14 | 5.4* | 4
COc1c(O)ccc(/C=N/NC(=O)c2ccc3c(c2)OCCO3)c1[N+](=O)[O-] | 7 | -4 | 1 | -6 | 7.2* | 4
Cc1cc(C)c2nc3sc(=Cc4ccc(-c5ccccc5C(=O)O)o4)c(=O)n3c2c1 | -3 | -1 | 28 | -4 | -1 | .
CCN(CC)c1ccc(-c2nnc(SCC(=O)N(CCOC)c3c(N)n(CC(C)C)c(=O)[nH]c3=O)o2)cc1 | -9 | -2 | -6 | -6 | 5.3* | 4
Cc1ccccc1Nc1c(N)c(=O)oc2ccccc12 | -1 | -3 | -6 | 2 | 6.1* | 7.8*
C=CCn1c(Cc2cccs2)nnc1SCC(=O)Nc1ccc(C)cc1 | -4 | . | 1 | . | . | .
CCCCN(C)C(=O)c1oc(=O)c2ccccc2c1-c1ccc(C)cc1 | 11 | . | -3 | . | . | .
COc1cc(NC(=O)C2CCCN(S(=O)(=O)c3cccc4cccnc34)C2)cc(OC)c1 (centres undefined) | -13 | . | 5 | . | . | .
Cc1ccc(S(=O)(=O)NCCN=Cc2ccc(N(C)C)cc2)cc1 | -2 | -2 | -1 | -6 | 4.9* | 4
C=CCN1C(=O)[C@H](CC(=O)NCC2CCCCC2)[C@@]2(C(=O)OCC)CCCC=C12 | 5 | . | 0 | . | . | .
Cc1nn(Cc2ccc(Cl)cc2)c(=O)n1N(C)c1ncc(C(F)(F)F)cc1Cl | -5 | 0 | -9 | -3 | 15* | 13*
O=C1OC(c2ccccc2)=N/C1=C\C=C\c1ccco1 | -7 | -5 | 5 | -7 | 4.9* | 2
CCN(CC)S(=O)(=O)c1cc(NS(=O)(=O)c2c(Cl)cccc2Cl)ccc1C | -37 | -2 | 34 | -3 | 0 | .
Cc1ccc(-c2nc(NCCN(C)C)c3ccccc3n2)cc1 | -11 | -2 | 5 | -8 | 0 | .
Cc1cc(=O)[nH]c(N/N=C/c2sccc2C)n1 | 2 | -7 | 0 | -4 | 4.8* | 5.3*
N#Cc1ccc(C(=O)N/N=C/c2cn(CC(=O)O)c3ccccc23)c(F)c1 | 19 | 2 | 3 | -6 | 6.8* | 3
Cc1ccc2[nH]c(=O)c(CN(Cc3cccnc3)Cc3nnnn3CCN3CCOCC3)cc2c1 | -1 | 0 | -4 | -1 | 5.1* | 2
CCOC(=O)/C(C#N)=C/c1cn(CCC(=O)O)nc1-c1ccc(OC)cc1 | 2 | 4 | 15 | -5 | 5.0* | 2
CCOC(=O)c1sc(NC(=O)C2=COCCO2)c(C#N)c1C | -4 | 1 | 0 | -3 | 5.8* | 2
